Test results: PubChem BioAssay AID687001 (Broad Institute, 2013)
Measured potencies and affinities stand elsewhere. Calls of active or inactive are those of the source.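 How the source made its calls: active means signal-lowering compounds whose fitted half-maximal concentration is at or below twice the top tested dose in every run; inconclusive means runs disagree, flat 30 to 70% inhibition, or poor curve fit; inactive means the rest.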

target: Protein S100-A4 (Homo sapiens) (UniProt P26447); experiment: human S100A4 peptide interaction inhibition curves – biochemical, fluorescence polarization, cherry-picked hits, dose response (AID 687001); settings: FP, S100A4/TAMRA-myosin IIA peptide binding; series mostly up to 11 µM
Sequence (P26447 whole entry, looked up): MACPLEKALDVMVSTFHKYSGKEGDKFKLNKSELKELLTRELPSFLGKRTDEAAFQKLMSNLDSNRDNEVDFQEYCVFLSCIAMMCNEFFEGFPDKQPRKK

Row | SMILES | outcome
1 | CN1C(=O)c2cc(NC(=O)c3ccccc3Cl)ccc2OC[C@@H]2O[C@@H](CC(=O)NCC(F)(F)F)CC[C@H]21 | inactive
2 | C[C@@H]1CN([C@H](C)CO)C(=O)c2cc(NC(=O)C3CC3)ccc2O[C@@H]1CN(C)C(=O)Nc1ccc2c(c1)OCO2 | inactive
3 | CCn1c(=O)c2ccccc2n2c(SCC(N)=O)nnc12 | inactive
4 | Cc1cccc(C)c1NC(=O)C1(C)CCC(=O)N1CCOc1ccccc1 (stereo not drawn) | inactive
5 | CC1CCN(C(=O)c2[nH]cnc2C(=O)N[C@@H](C)C(=O)OCc2ccccc2)CC1 | inactive
6 | COc1ccccc1S(=O)(=O)N[C@H]1CC[C@H](CC(=O)N2CCN(C)CC2)O[C@@H]1CO | inactive
7 | CCC(c1nc2ccccc2[nH]1)n1c(-c2cnccn2)nc2ccccc21 (stereo not drawn) | inactive
8 | CC(C)NC(=O)N(C)C[C@H]1Oc2ccc(NC(=O)CCCN(C)C)cc2C(=O)N([C@H](C)CO)C[C@H]1C | inactive
9 | CC(=O)N1CC(=O)N2[C@H](CO)[C@@H](c3ccc(-c4ccc(C#N)cc4)cc3)[C@H]2C1 | inactive
10 | Oc1ccc(-c2cc(-c3ccc(O)cc3)nc(-c3ccccc3)n2)cc1 | inactive
11 | CN(CCC#N)C(=O)COC(=O)[C@H](Cc1ccccc1)N1C(=O)c2ccccc2C1=O | inactive
12 | C[C@@H]1CCCCO[C@@H](CN(C)C(=O)Cc2ccccc2)[C@H](C)CN([C@@H](C)CO)C(=O)c2cc(NC(=O)Nc3ccc4c(c3)OCO4)ccc2O1 | inactive
13 | Cc1ccc(S(=O)(=O)NCCC(=O)NCC(=O)Nc2c(C)cccc2C)cc1C | inactive
14 | COc1cc(/C=C2\SC(=S)N(NC(=O)c3cccc(O)c3)C2=O)ccc1O | inactive
15 | CC(C)CC#Cc1ccc2c(c1)O[C@@H](CN(C)C(=O)Nc1ccccc1)[C@@H](C)CN([C@H](C)CO)S2(=O)=O | inactive
16 | COc1cc(OC)cc(C(=O)N2CCCc3ccccc32)c1 | inactive
17 | O=C(N[C@H]1CC[C@@H](CCNS(=O)(=O)Cc2ccccc2)O[C@H]1CO)c1ccccc1F | inactive
18 | C[C@@H]1CN([C@@H](C)CO)C(=O)c2cccc(NC(=O)Nc3cccc4ccccc34)c2O[C@H]1CN(C)C(=O)Nc1ccccc1 | inactive
19 | CC(C)(C)[C@H]1COC(=O)CC/C=C\C[C@H](CC(=O)N(CCO)Cc2ccccc2)C(=O)N1 | inactive

Row | SMILES | outcome
20 | COc1ccc(-c2ccc3c(c2)[C@@H]2[C@@H](CCN2C(=O)NC2CCCC2)[C@H](CO)N3C)cc1 | inactive
21 | COc1ccc(S(=O)(=O)N2CCCCC2)cc1NC(=O)CCOc1cc(C)ccc1C | inactive
22 | NC1=NC(=O)C(CC(=O)c2ccc(Cl)cc2)S1 (stereo not drawn) | inactive
23 | O=C(c1ccccc1)c1ccc2nc(N3CCCCC3)c3nncn3c2c1 | inactive
24 | CC(=O)Nc1ccc(Nc2nnc(-c3ccc(C)c(S(N)(=O)=O)c3)c3ccccc23)cc1 | inactive
25 | CCN1CCN(CCNC(=O)c2cc(Cl)c(NC(=O)C3=C(C)OCCS3)cc2OC)CC1 | inactive
26 | O=C(Nc1ccc(Cl)cc1)N[C@H]1CC[C@H](CCNC(=O)c2ccccc2F)O[C@@H]1CO | inactive
27 | C[C@H](CO)N1C[C@H](C)[C@@H](CN(C)Cc2ccc(C(=O)Nc3ccccc3N)cc2)Oc2c(NC(=O)C3CCCCC3)cccc2C1=O | inactive
28 | C[C@@H]1CN([C@@H](C)CO)C(=O)c2cc(C#CCc3ccccc3)cnc2O[C@@H]1CN(C)CC1CC1 | inactive
29 | C[C@@H]1CN([C@H](C)CO)S(=O)(=O)c2ccc(C3=CCCCC3)cc2O[C@@H]1CN(C)Cc1cncnc1 | inactive
30 | CC(C)(C)C1CCSC2=NCCC[C@]2(c2ccccc2)C1 (stereo partly drawn) | inactive
31 | Cc1cccc(-c2oc3ccc(-c4ccc5c(c4)OCO5)cc3c2-c2ccc(OC3CCCCO3)cc2)c1 (stereo not drawn) | inactive
32 | COc1ccc(C(=O)OCc2nnc(-c3ccccc3)o2)cc1S(=O)(=O)N1CCOCC1 | inactive
33 | COC(=O)c1ccc(Oc2nc(SC)nc(N(C)C)n2)cc1 | inactive
34 | O=C(C[C@@H]1C=C[C@@H](NS(=O)(=O)c2cccc(F)c2)[C@@H](CO)O1)NCc1ccc2c(c1)OCO2 | inactive
35 | C=CCSc1n[nH]c(-c2cccs2)n1 | inactive
36 | C/C=C/c1ccc([C@H]2[C@@H](CO)N(C(=O)Nc3ccccc3F)[C@H]2C#N)cc1 | inactive
37 | S=c1[nH]nc(Nc2cccc3ccccc23)s1 | inactive
38 | C#CCOCCOCCOCCNc1nc(N2CCN(C(=O)[C@H]([C@@H](C)CC)n3cc(CCCCN)nn3)CC2)nc(N2CCN(C(=O)[C@H](C)n3cc(CCC(=O)O)nn3)CC2)n1 | inactive
